Results taken from the supplement of paper PMC9262897, “Low-cost anti-mycobacterial drug discovery using engineered E. coli” (Nature Communications, 2022).
Counter-ions that a name gives are not always drawn. ± gives the standard deviation of the averaged measurements.

What was measured:
Test in all cases: growth (OD600 after 10 h); higher = more growth (less inhibition)
[1] = tested on: E. coli TESEC Alr+ wild-type control; settings: compound 0.1 mM; raw OD600 reference: median of DMSO wells 0.241, cell-free background 0.041
Description: (§1)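 TESEC Mtb Alr E. coli, or the Alr+ wild-type control, in 384-well plates with Prestwick library compounds at 0.1 mM and 1% DMSO, across arabinose induction levels of 1E3 to 1E7 nM. Growth is read as OD600 after 10 h at 37 °C in triplicate biological replicates.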

E. coli TESEC Mtb Alr [2] = settings: compound 0.1 mM
Description: as §1

E. coli TESEC Mtb Asd = settings: compound 0.1 mM
Description: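 TESEC E. coli strains in which the native enzyme is deleted and replaced by arabinose-inducible Mtb Asd, DapB, CysH or TrpD, each grown in its selective medium. Strains were screened against the Prestwick library at 0.1 mM and 1% DMSO in 384-well format at low and high arabinose induction. Growth is read as OD600 after 10 h in triplicate.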

E. coli TESEC Mtb Alr [3] = settings: compound 0.1 mM; remark: listed apart in the source
Description: (§2)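 TESEC Mtb Alr E. coli (ΔaraC ΔtolC ΔentC Δalr ΔdadX, arabinose-inducible Mtb Alr) or the Alr+ wild-type control strain, grown in defined M9-fructose medium without D-alanine in 96-well plates with Prestwick library compounds at 0.1 mM and 1% DMSO. Low Alr induction is 0.1 µM arabinose and high induction is 10 mM arabinose.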

[4] = tested on: E. coli TESEC Alr+ wild-type control; settings: compound 0.1 mM; raw OD600 reference: median of DMSO wells 0.49, cell-free background 0.052
Description: as §2

[5] = arabinose 1000 nM, raw OD600 reference: median of DMSO wells 0.294, cell-free background 0.041
[6] = arabinose 10000 nM, raw OD600 reference: median of DMSO wells 0.264, cell-free background 0.041
[7] = arabinose 100000 nM, raw OD600 reference: median of DMSO wells 0.201, cell-free background 0.041
[8] = arabinose 1000000 nM, raw OD600 reference: median of DMSO wells 0.193, cell-free background 0.041
[9] = arabinose 10000000 nM, raw OD600 reference: median of DMSO wells 0.146, cell-free background 0.041
[10] = arabinose induction (level): High, raw OD600 reference: median of DMSO wells 0.331, cell-free background 0.041
[11] = arabinose induction (level): Low, raw OD600 reference: median of DMSO wells 0.417, cell-free background 0.041
[12] = arabinose 100 nM, raw OD600 reference: median of DMSO wells 0.413, cell-free background 0.052
[13] = arabinose 10000000 nM, raw OD600 reference: median of DMSO wells […], cell-free background 0.052

| SMILES | growth [1] | growth (E. coli TESEC Mtb Alr [2]; [5]) | growth (E. coli TESEC Mtb Alr [2]; [6]) | growth (E. coli TESEC Mtb Alr [2]; [7]) | growth (E. coli TESEC Mtb Alr [2]; [8]) | growth (E. coli TESEC Mtb Alr [2]; [9]) | growth (E. coli TESEC Mtb Asd; [10]) | growth (E. coli TESEC Mtb Asd; [11]) | growth (E. coli TESEC Mtb Alr [3]; [12]) | growth (E. coli TESEC Mtb Alr [3]; [13]) | growth [4] |
| --- | --- | --- | --- | --- | --- | --- | --- | --- | --- | --- | --- |
| O=C(NCCNCC(O)COc1ccc(O)cc1)N1CCOCC1 (configuration not stated) [Xamoterol hemifumarate] | 0.241 ± 0.013 | 0.303 ± 0.014 | 0.272 ± 0.0074 | 0.195 ± 0.022 | 0.19 ± 0.0053 | 0.138 ± 0.0031 | 0.447 ± 0.069 | 0.463 ± 0.043 | 0.405 ± 0.016 | 0.326 ± 0.0053 |  |
| CC[N+](C)(CC)CCOC(=O)C1c2ccccc2Oc2ccccc21 [Methantheline bromide] | 0.192 ± 0.0029 | 0.269 ± 0.011 | 0.287 ± 0.0031 | 0.18 ± 0.015 | 0.193 ± 0.025 | 0.135 ± 0.007 | 0.223 ± 0.043 | 0.344 ± 0.044 | 0.4172 ± 0.0035 | 0.336 ± 0.013 | 0.592 ± 0.017 |
| CCC(C)(C)c1ccc(CC(C)CN2C[C@@H](C)O[C@@H](C)C2)cc1 (some centres not stated) [Amorolfine hydrochloride] | 0.0552 ± 0.0076 | 0.107 ± 0.0069 | 0.0519 ± 0.0014 | 0.0591 ± 0.0048 | 0.04143 ± 0.00023 | 0.0502 ± 0.0026 | 0.237 ± 0.052 | 0.284 ± 0.031 | 0.0639 ± 0.0015 | 0.0533 ± 0.0014 |  |
| N=C(N)NC(=O)Cc1c(Cl)cccc1Cl [Guanfacine hydrochloride] | 0.241 ± 0.0058 | 0.287 ± 0.0063 | 0.26 ± 0.0052 | 0.236 ± 0.018 | 0.143 ± 0.0065 | 0.165 ± 0.0022 | 0.43 ± 0.13 | 0.444 ± 0.018 | 0.406 ± 0.0086 | 0.329 ± 0.018 |  |
| CC(c1cc2ccccc2s1)N(O)C(N)=O (configuration not stated) [Zileuton] | 0.229 ± 0.004 | 0.295 ± 0.021 | 0.254 ± 0.011 | 0.223 ± 0.018 | 0.183 ± 0.0054 | 0.151 ± 0.0028 | 0.338 ± 0.022 | 0.352 ± 0.012 | 0.403 ± 0.0065 | 0.3407 ± 0.00091 |  |
| COc1ccc(C2CNC(=O)C2)cc1OC1CCCC1 (configuration not stated) [Rolipram] | 0.209 ± 0.0078 | 0.275 ± 0.012 | 0.29 ± 0.0047 | 0.177 ± 0.0086 | 0.198 ± 0.012 | 0.14 ± 0.0022 | 0.373 ± 0.044 | 0.425 ± 0.047 | 0.4 ± 0.013 | 0.311 ± 0.019 | 0.623 ± 0.011 |
| COc1cc2nc(N3CCN(C(=O)c4ccco4)CC3)nc(N)c2cc1OC [Prazosin hydrochloride] | 0.242 ± 0.0066 | 0.319 ± 0.019 | 0.239 ± 0.0065 | 0.185 ± 0.008 | 0.147 ± 0.015 | 0.226 ± 0.0067 | 0.263 ± 0.09 | 0.348 ± 0.091 | 0.399 ± 0.013 | 0.3092 ± 0.0026 |  |
| CC(=O)OCC(=O)[C@@]1(O)[C@H](C)C[C@H]2[C@@H]3CCC4=CC(=O)C=C[C@]4(C)[C@@]3(F)[C@@H](O)C[C@@]21C [Dexamethasone acetate] | 0.167 ± 0.006 | 0.239 ± 0.041 | 0.226 ± 0.007 | 0.192 ± 0.017 | 0.119 ± 0.0023 | 0.1362 ± 0.00044 | 0.226 ± 0.034 | 0.356 ± 0.056 | 0.396 ± 0.011 | 0.234 ± 0.018 | 0.477 ± 0.033 |
| NC(=O)NC1NC(=O)NC1=O (configuration not stated) [Allantoin] | 0.253 ± 0.015 | 0.281 ± 0.017 | 0.258 ± 0.0083 | 0.244 ± 0.0082 | 0.173 ± 0.0071 | 0.142 ± 0.0025 | 0.375 ± 0.027 | 0.424 ± 0.028 | 0.41 ± 0.011 | 0.28 ± 0.14 |  |
| CN(C)CCCN1c2ccccc2CCc2ccc(Cl)cc21 [Clomipramine hydrochloride] | 0.04137 ± 0.00021 | 0.03983 ± 0.00015 | 0.03953 ± 0.00025 | 0.0451 ± 0.0062 | 0.04 ± 0.00035 | 0.0473 ± 0.0044 | 0.0467 ± 0.00076 | 0.0482 ± 0.0034 | 0.4115 ± 0.0024 | 0.193 ± 0.066 | 0.202 ± 0.26 |
| CNCCC(Oc1ccccc1OC)c1ccccc1 (configuration not stated) [Nisoxetine hydrochloride] | 0.206 ± 0.015 | 0.258 ± 0.011 | 0.2337 ± 0.0022 | 0.173 ± 0.004 | 0.153 ± 0.0049 | 0.139 ± 0.0023 | 0.247 ± 0.049 | 0.405 ± 0.026 | 0.4 ± 0.011 | 0.346 ± 0.018 | 0.566 ± 0.12 |
| CC(C)Cn1cnc2c(N)nc3ccccc3c21 [Imiquimod] | 0.224 ± 0.017 | 0.282 ± 0.0092 | 0.282 ± 0.01 | 0.165 ± 0.012 | 0.178 ± 0.014 | 0.158 ± 0.01 | 0.209 ± 0.026 | 0.392 ± 0.024 | 0.411 ± 0.0054 | 0.301 ± 0.015 |  |
| CCCN(CCC)S(=O)(=O)c1ccc(C(=O)O)cc1 [Probenecid] | 0.226 ± 0.0059 | 0.254 ± 0.0078 | 0.261 ± 0.011 | 0.221 ± 0.047 | 0.153 ± 0.0022 | 0.159 ± 0.0038 | 0.346 ± 0.12 | 0.371 ± 0.07 | 0.4 ± 0.016 | 0.267 ± 0.0045 |  |
| NC(=O)N1c2ccccc2CC(=O)c2ccccc21 [Oxcarbazepine] | 0.236 ± 0.0086 | 0.269 ± 0.015 | 0.256 ± 0.0035 | 0.211 ± 0.03 | 0.171 ± 0.0024 | 0.146 ± 0.0084 | 0.225 ± 0.042 | 0.322 ± 0.043 | 0.403 ± 0.0086 | 0.321 ± 0.0074 |  |
| CC12CC3CC(C)(C1)CC(N)(C3)C2 [Memantine Hydrochloride] | 0.161 ± 0.005 | 0.207 ± 0.007 | 0.237 ± 0.017 | 0.184 ± 0.0066 | 0.195 ± 0.019 | 0.175 ± 0.0048 | 0.256 ± 0.039 | 0.155 ± 0.011 | 0.398 ± 0.018 | 0.392 ± 0.018 |  |
| COc1cc(Cc2cnc(N)nc2N)cc(OC)c1OC [Trimethoprim] | 0.0601 ± 0.0005 | 0.04863 ± 0.00047 | 0.0442 ± 0.00076 | 0.04953 ± 0.00035 | 0.04553 ± 0.0004 | 0.0534 ± 0.00081 | 0.0958 ± 0.044 | 0.0867 ± 0.014 | 0.0922 ± 0.026 | 0.0701 ± 0.0035 | 0.0896 ± 0.0014 |
| N[C@@H](Cc1ccc(O)c(O)c1)C(=O)O [Levodopa] | 0.229 ± 0.0045 | 0.275 ± 0.015 | 0.267 ± 0.015 | 0.199 ± 0.028 | 0.178 ± 0.0063 | 0.138 ± 0.0042 | 0.383 ± 0.026 | 0.455 ± 0.0078 | 0.413 ± 0.013 | 0.354 ± 0.018 |  |
| Cc1ccc(C(=O)c2ccc(CC(=O)O)n2C)cc1 [Tolmetin sodium salt dihydrate] | 0.234 ± 0.0061 | 0.281 ± 0.014 | 0.253 ± 0.0051 | 0.169 ± 0.011 | 0.184 ± 0.0077 | 0.1348 ± 0.00087 | 0.432 ± 0.032 | 0.3668 ± 0.0019 | 0.387 ± 0.018 | 0.337 ± 0.0088 |  |
| CC1c2cccc(O)c2C(O)=C2C(=O)C3(O)C(O)=C(C(N)=O)C(=O)C(N(C)C)C3C(O)C21 (configuration not stated) [Doxycycline hydrochloride] | 0.0447 ± 0.00093 | 0.0433 ± 0.002 | 0.0456 ± 0.001 | 0.04713 ± 0.00031 | 0.0487 ± 0.0075 | 0.0461 ± 0.0007 | 0.0572 ± 0.0053 | 0.0534 ± 0.0016 | 0.0647 ± 0.0031 | 0.0602 ± 0.0014 | 0.0579 ± 0.0011 |
